Assay outcomes from PubChem.
A selection: hits, their analogues and other compounds. The true share with any hit is near 2.1%.
FUS suppressor – FUS proteinopathy suppression in yeast; S. cerevisiae FUS-expressing, growth rescue, OD600, 24 h; Potency, µM (top dose mostly 76.6 µM), actives largely listed as activators; hit rate 0.24% among 390,000; further: nearly all actives have a fitted effect of over 55% in size
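Compound concentration series was pinned onto galactose-induced FUS-expressing yeast seeded at OD 0.005. Plates sat 24hr at 30C; absorbance at 600 nm gave growth. DMSO served as background control.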
aSyn rescue – rescues yeast growth from alpha-synuclein toxicity. Yeast expressing alpha-synuclein, growth rescue, BacTiter-Glo, 24 h. Potency, µM (top dose mostly 46.1 µM), hits mostly activators. hit rate 0.14% among 370,000; further: nearly all actives have a fitted effect of over 65% in size
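Screening used galactose-induced yeast with toxic alpha-synuclein levels, exposed to compound for 24 hr at 30 deg C. Cell growth, read with BacTiter-Glo luminescence, gave the measured signal.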
TDP-43 yeast inh – TDP-43 toxicity inhibition in yeast | TDP-43 expressing yeast growth rescue, BacTiter-Glo, 24 h | Potency, µM (series often up to 46.1 µM), most hits filed as activators | hit rate 1.8% among 410,000; further: nearly all actives have a fitted effect of over 50% in size
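Yeast cells expressing TDP-43 under galactose induction are exposed to compounds for 24 hr at 30 deg C. BacTiter-Glo luminescence measures growth, so protective compounds score as activators.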
Abeta rescue – restores growth of yeast expressing A-beta42 peptide; yeast expressing A-beta42, growth rescue, OD600, 48 h; response scale: 0% DMSO, 100% iron-clioquinol control; hit rate 0.063% among 410,000; Potency, µM (doses to about 46.1 µM), most hits filed as activators; further: nearly all actives have a fitted effect of over 55% in size
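Growth rescue measured by 600 nm absorbance after 48 h yeast culture at 30 C with compound. Values normalized between DMSO and an equimolar ferric chloride plus clioquinol control.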
Large screens that a line does not name were inactive; ! = a repeat was not active. The call rests on the fitted dose curve; in most records, active means well fitted curve in the direction sought with a large enough effect; inconclusive means small, poorly fitted or top-dose-only effect, or another doubt; inactive means no such curve, though single readings can be large; an effect the other way counts as inactive or inconclusive.

CCOC(=O)c1ccc(NC(=O)CC(=O)Nc2ccc3nc4n(c(=O)c3c2)CCCCC4)cc1	none (no result: aSyn rescue)
COc1cccc(C2CC(=O)Nc3c2ccc(C)c3C)c1OC (stereo not drawn)	TDP-43 yeast inh 18µM (no result: aSyn rescue)
COc1ccc(/C=C2/C(=O)N(CC3CCCO3)C(=S)N2C)c(OC)c1 (stereo not drawn)	none
CCC(=O)Nc1sc2c(c1C#N)CC(C)(CC)OC2 (stereo not drawn)	TDP-43 yeast inh 11µM (no result: aSyn rescue)
COc1ccc(OC)c(C2C(C(=O)c3ccc(C)o3)=C(O)C(=O)N2c2cc(C)on2)c1 (stereo not drawn)	FUS suppressor 32µM
CCCCCCCNC(=O)C1(CC2CC(c3cccc(Br)c3)=NO2)CCN(C(=O)CCCCCBr)CC1 (stereo not drawn)	FUS suppressor 28µM, TDP-43 yeast inh inconclusive
CCOc1ccccc1NC(=O)C1=C(C)Nc2ncnn2C1c1ccco1 (stereo not drawn)	none
CCc1ccc(NS(=O)(=O)c2ccc3[nH]cc(C(=O)NC4CCCC4)c(=O)c3c2)cc1	FUS suppressor 28.2µM (no result: aSyn rescue)
CN(C)S(=O)(=O)Oc1ccsc1C(=O)Nc1cccc(Cl)c1	TDP-43 yeast inh 13µM
CCOc1ccc(CNS(=O)(=O)c2ccc3c(c2)CC(C)N3C(C)=O)cc1OC (stereo not drawn)	none (no result: aSyn rescue)
COCCNc1nc(NCc2cccc(Cl)c2)c2cnn(C)c2n1	none (no result: aSyn rescue)
O=c1[nH]c2cc3c(cc2cc1C(c1nnnn1Cc1ccccc1)N1CCCCCC1)OCCO3 (stereo not drawn)	none
CCc1nnc(NC(=O)[C@@H]2CCCN2C(=O)c2cccs2)s1	none (no result: FUS suppressor, TDP-43 yeast inh, Abeta rescue)
Cc1ccccc1CN1CCCCC(NC(=O)c2ccc(F)c(F)c2)C1=O (stereo not drawn)	none (no result: aSyn rescue, TDP-43 yeast inh, Abeta rescue)
C=CCN(CC=C)C(=S)NC(=O)c1ccc(-c2ccccc2)cc1	aSyn rescue inconclusive, TDP-43 yeast inh 13µM (no result: FUS suppressor)
O=C(Oc1ccc(Br)cc1C(=S)N1CCCC1)c1ccccc1F	TDP-43 yeast inh 15.8µM (no result: FUS suppressor)
C#CCOCCOCCOCCNc1nc(N2CCN(C(=O)CCCCCCCCCCNC(=O)[C@@H](CCC(=O)O)n3cc(CCCCCN)nn3)CC2)nc(N2CCN(C(=O)CCCCCCCCCCNC(=O)[C@H]([C@@H](C)CC)n3cc(CCCCCN)nn3)CC2)n1	FUS suppressor inconclusive
Cc1ccccc1-c1cc(C(=O)NCc2ccc(OC(F)(F)F)cc2)n(CC2CC(c3cccnc3)=NO2)n1 (stereo not drawn)	FUS suppressor 22µM, TDP-43 yeast inh inconclusive
S=C(NCC1CCCCC1)OC1CCC12CCC(c1ccccc1)CC2 (stereo not drawn)	none (no result: aSyn rescue, TDP-43 yeast inh, Abeta rescue)
Cc1ccc(NC(=O)c2cc(C)nn2-c2ccccc2)cc1	TDP-43 yeast inh 18µM
CCOC(=O)[C@]12CCCC=C1N(CCCOC)C(=O)[C@@H]2CC(=O)NCC1CCCCC1	none (no result: aSyn rescue, TDP-43 yeast inh, Abeta rescue)
Cc1cccc(Cc2cnc(N3C(=N)SC(C)C3=O)s2)c1 (stereo not drawn)	aSyn rescue 10µM, TDP-43 yeast inh 22.4µM, Abeta rescue inconclusive
Cn1nc(-c2ccccc2)c(C(=O)Nc2ccc(C(F)(F)F)cc2)c1Cl	none
O=C(Cc1ccccc1)Nc1cc(C(=O)c2ccccc2)ccc1N1CCOCC1	TDP-43 yeast inh 12.6µM (no result: aSyn rescue)
CC(C(=O)NCc1ccc2c(c1)OCO2)N1c2cccc3cccc(c23)S1(=O)=O (stereo not drawn)	TDP-43 yeast inh 13µM
CCCCn1c(N)c(-c2nc3ccccc3s2)c2c([N+](=O)[O-])nn(CC)c(=O)c21	none
Cc1ccc(C)c(CN2C(=O)c3ccccc3S(=O)(=O)c3ccc(C(=O)N4CCOCC4)cc32)c1	FUS suppressor 28µM (no result: aSyn rescue)
Cc1cccc(OCC(=O)Nc2nc3c(s2)CC(C(C)(C)C)CC3)c1C (stereo not drawn)	none (no result: aSyn rescue)
O=C(O)c1ccc(N2CCN(C(c3ccccc3)c3ccccc3)CC2)c([N+](=O)[O-])c1	TDP-43 yeast inh 11µM
O=C(NC(=S)NNC(=O)c1cnccn1)c1ccc(F)cc1	aSyn rescue 11.2µM
CN(C(=O)c1oc(=O)c2ccccc2c1-c1ccccc1)c1cccc(Cl)c1	TDP-43 yeast inh 25µM (no result: aSyn rescue)
Cc1onc(-c2ccccc2)c1C(=O)OCC(=O)c1ccc(F)cc1	TDP-43 yeast inh 20µM
CC(C)Nc1nc(-c2ccccc2CO)c2sccc2n1	TDP-43 yeast inh inconclusive
CCOc1ccc(S(=O)(=O)Nc2nc3ccccc3nc2Cl)cc1	TDP-43 yeast inh 22µM
Nc1nc(NCc2ccc(Cl)cc2Cl)c2[nH]cnc2n1	none (no result: FUS suppressor, TDP-43 yeast inh, Abeta rescue)
CCN(CCCNC(=O)c1ccc(Sc2ccc(F)cc2)c(NC(C)=O)c1)c1ccccc1	TDP-43 yeast inh inconclusive (no result: aSyn rescue)
CCOc1ccc(CCNC(=O)Cn2c(=O)c3cccn3c3ccc(F)cc32)cc1OCC	none (no result: aSyn rescue)
C=CCN(CC=C)C(=S)NC(=O)c1ccc(OC)cc1	none
COc1ccc(-n2c(COc3ccc(Cl)cc3)nnc2SCC(=O)c2ccc(-c3ccccc3)cc2)cc1	none (no result: aSyn rescue, TDP-43 yeast inh, Abeta rescue)
COc1cccc(CNc2nc3cc(-c4cccc(Cl)c4)sc3c(=O)n2C)c1	none
NCCCN(Cc1ccc(Cl)c(Cl)c1)c1ccc(Br)cn1	none (no result: FUS suppressor, TDP-43 yeast inh, Abeta rescue)
Cc1cc(NC(=O)c2ccccc2-c2ccccc2)ccc1Br	Abeta rescue 13µM
C[C@H]1C(c2ccccc2F)O[C@]2(C[C@H](O)c3ccccc3O2)C[C@@H]1O (stereo partly drawn)	none (no result: aSyn rescue, TDP-43 yeast inh, Abeta rescue)
COC(=O)c1sccc1Oc1c(Cl)cccc1[N+](=O)[O-]	TDP-43 yeast inh 20µM
COc1ccc(Nc2nc(N)nc(CSc3nc4cc(OC)ccc4s3)n2)cc1	FUS suppressor inconclusive, TDP-43 yeast inh 20µM (no result: aSyn rescue)
CC1(Cc2ccc(Cl)cc2)C(=O)Nc2ccc(-c3ccc(F)c(Cl)c3)cc21 (stereo not drawn)	none
Cc1ccc(S(=O)(=O)N2CCN(c3nc(-n4ccnn4)nc4ccccc34)CC2)cc1	none (no result: FUS suppressor, TDP-43 yeast inh, Abeta rescue)
N#Cc1ccc(Cn2ccc3ccc(-c4ccc5ccn(Cc6ccccc6)c5c4)cc32)cc1	none (no result: aSyn rescue, TDP-43 yeast inh, Abeta rescue)
COc1ccc(C2=NOC(Cn3nc(C(=O)NCc4cccs4)cc3-c3ccccc3)C2)cc1 (stereo not drawn)	TDP-43 yeast inh inconclusive
Cc1cccc(NC(=O)c2ccc(C(=O)c3ccccc3)cc2)n1	TDP-43 yeast inh inconclusive
Cc1cccc(C)c1NC(=O)c1ccc([N+](=O)[O-])s1	none
CN1CCCN(C(=O)c2cc(=O)[nH]c3ccccc23)c2nc3ccccc3nc21	none
C[C@H](CO)N1C[C@H](C)[C@H](CN(C)S(=O)(=O)c2cccs2)Oc2ccc(NC(=O)Nc3ccc4c(c3)OCO4)cc2CC1=O	FUS suppressor 25µM
O=C(c1ccccc1F)N1CCN(S(=O)(=O)c2ccc3ccccc3c2)CC1	TDP-43 yeast inh 35µM
CCc1ccc(NC(=O)CC2C(=O)N(c3ccccc3)C(=O)N2C(C)C)cc1 (stereo not drawn)	none (no result: aSyn rescue)
Cc1ccc(CNC(=O)c2cn(C)c3ccc(S(=O)(=O)N4CCC(C)CC4)cc3c2=O)cc1	none (no result: aSyn rescue)
CC(=O)c1cccc(-c2ccnc3c2CC(C(=O)Nc2ccc4c(c2)OCO4)O3)c1 (stereo not drawn)	FUS suppressor inconclusive, TDP-43 yeast inh 25µM
CN(C)S(=O)(=O)c1ccc2c(c1)nnn2CCNC(=O)Nc1ccc(Cl)cc1	none (no result: aSyn rescue)
CC(C(=O)NCc1ccccc1)n1ccc2cc(S(=O)(=O)N3CCCC3)ccc21 (stereo not drawn)	none (no result: aSyn rescue)
c1ccc(-c2cc(CSc3nc4ccccc4[nH]3)on2)cc1	TDP-43 yeast inh 20µM
COc1ccc(-c2cc3nc(C)cc(N4CCN(C(=O)c5ccoc5)CC4)n3n2)cc1	TDP-43 yeast inh inconclusive
COc1cccc(-c2cc3nc(-c4ccccc4)cc(N4CCC5(CC4)OCCO5)n3n2)c1	TDP-43 yeast inh 15.8µM
COc1ccc(OC)c(NC(=O)CSc2c3c(nc4cc(Cl)ccc24)CCCC3)c1	TDP-43 yeast inh 20µM (no result: aSyn rescue)
Cc1ccc(OCc2nc3ccccc3n2C(C(=O)Nc2c(C)cccc2C)C2CC2)cc1 (stereo not drawn)	FUS suppressor 8.91µM
CCn1c(COc2ccccc2)nnc1SCC(=O)Nc1cc(C)ccc1OC	none
O=[N+]([O-])c1ccc(N2CCN(C(=S)NCc3ccc(Cl)cc3)CC2)cc1	TDP-43 yeast inh inconclusive, Abeta rescue 5.62µM
O=[N+]([O-])CC(c1ccc(F)cc1)c1c[nH]c2ccccc12 (stereo not drawn)	aSyn rescue inconclusive, TDP-43 yeast inh 18µM, Abeta rescue inconclusive
Cc1ccc(NC(=O)c2sc3ncnc(N(C)C4CCCCC4)c3c2C)cc1	none (no result: aSyn rescue)
Cc1ccsc1-c1nc(CSCC(=O)N2CCN(c3ccccc3)CC2)c(C)o1	TDP-43 yeast inh 13µM
